From PubChem BioAssay
Calls of active or inactive are those of the source.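 How the source made its calls, unless noted: active means visual image review flags a hit and inhibition of aggregation exceeds 20%; inconclusive means visual hit but inhibition at or below 20%; inactive means no hit on visual image review.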

What was measured:
[1] = inhibitors of TNFa-induced NFkB p65 translocation, primary screen, imaging, HUVEC, MLSMR starter and 10KST1 sets (AID 438;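 active means inhibition above 20% together with a positive visual image hit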;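 further: compound added about 3h40 before a 20 min TNFalpha stimulation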;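 on inhibition: signal is the nuclear over cytoplasmic p65 intensity ratio per well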); conditions: HUVEC TNFa-induced p65 nuclear translocation; cell count: measured here: nuclei count (cytotoxicity indicator), at 2.08 µM; inhibition: at 2 µM, stronger effect = higher value, 0% TNFa-plus-vehicle, 100% no-TNFa wells
[2] = reduction of polyQ htt aggregates in cells – imaging, exon1htt(103Q)mCFP cells, high-content imaging, primary screen (AID 483); conditions: exon1htt(103Q)mCFP cell line, aggregate imaging, at 2 µM; inhibition of aggregation: stronger effect = higher value; nuclei count: measured here: cell count, toxicity;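 further: compound exposure lasted 3 days before fixation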;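 on nuclei count: percent of the per-plate median nuclei count of sample wells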
[3] = endothelial E-selectin expression blockers – imaging, HUVEC, immunofluorescence, MLSMR starter and 10KST1 sets, primary screen (AID 487;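 active means visually confirmed hit in the image check and inhibition above 20%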;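 on inhibition: signal is fraction of cell area covered by stained E-selectin grains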;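 on nuclei count: 100% = median nuclei count of all wells on the same plate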); conditions: HUVEC TNFalpha-induced E-selectin immunofluorescence imaging, at 2 µM; inhibition: stronger effect = higher value; nuclei count: measured here: cell number, toxicity
[4] = target: Voltage-gated potassium channel subunit beta-2 (Rattus norvegicus) (UniProt P62483); test: inhibitors of rat Kvbeta2 reductase activity – biochemical, NADPH fluorescence, primary screen (AID 622;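 active means fluorescence slope higher than the sample average by over 3 SD, cut at about -0.22 in these data, passing the limit was not always enough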;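 further: slope of raw intensity against log time taken from 70 to 1610 s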); conditions: recombinant KvBeta, 4-cyanobenzaldehyde reduction, at 10 µM, stronger effect = higher value
[5] = target: Voltage-gated potassium channel subunit beta-2 (Rattus norvegicus) (UniProt P62483); test: enhancers of rat Kvbeta2 NADPH turnover – biochemical, NADPH fluorescence, primary screen (AID 623;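 active means NADPH fluorescence slope more negative than the mean of all samples by about 3 SD, 99.7% confidence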;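 further: fluorescence intensity change per second fitted from 20 to 320 s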); conditions: Recombinant KvBeta, NADPH fluorescence decrease slope, 10 min; at 10 µM; stronger effect = lower value
[6] = target: Alpha-2C adrenergic receptor (Homo sapiens) (UniProt P18825); test: compounds altering alpha2C-coupled GIRK flux – cell-based, HEK293 alpha2C/GIRK1/2, thallium flux, primary screen (AID 624;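 active means fluorescence slope after compound addition differing from the mean of all screened samples at 99.7% confidence, in either direction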;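 further: slope of fluorescence ratio to pre-addition baseline per second over 15 to 24 s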); conditions: thallium flux BTC fluorescence, at 10 µM, actives lie on both sides
[7] = blockers of RIG-like receptor reporter activation – cell-based, Sendai virus stimulus, luciferase, 10K MLSCN set, TLR/RLR signaling modifier project, primary screen (AID 602276;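 active means inhibition at or above 50% at 10 µM; inactive means inhibition below 50%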;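 further: firefly luciferase from ISG56 promoter only with Renilla not read in this screen; 0% = Sendai virus plus DMSO and 100% = medium plus DMSO without virus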); conditions: HEK293 RL24 IRF3 luciferase reporter, at 10 µM, stronger effect = higher value
[8] = TLR3 IRF3 reporter activation blockers – cell-based, poly I:C stimulus, luciferase, 10K MLSCN set, primary screen (AID 602277;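 active means inhibition of the reporter signal at or above 50%; inactive means inhibition below 50%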); conditions: HEK293-TLR3 RL24 IRF3 luciferase reporter, at 10 µM, stronger effect = higher value

Sequence of Alpha-2C adrenergic receptor (Homo sapiens) (P18825 whole entry, looked up): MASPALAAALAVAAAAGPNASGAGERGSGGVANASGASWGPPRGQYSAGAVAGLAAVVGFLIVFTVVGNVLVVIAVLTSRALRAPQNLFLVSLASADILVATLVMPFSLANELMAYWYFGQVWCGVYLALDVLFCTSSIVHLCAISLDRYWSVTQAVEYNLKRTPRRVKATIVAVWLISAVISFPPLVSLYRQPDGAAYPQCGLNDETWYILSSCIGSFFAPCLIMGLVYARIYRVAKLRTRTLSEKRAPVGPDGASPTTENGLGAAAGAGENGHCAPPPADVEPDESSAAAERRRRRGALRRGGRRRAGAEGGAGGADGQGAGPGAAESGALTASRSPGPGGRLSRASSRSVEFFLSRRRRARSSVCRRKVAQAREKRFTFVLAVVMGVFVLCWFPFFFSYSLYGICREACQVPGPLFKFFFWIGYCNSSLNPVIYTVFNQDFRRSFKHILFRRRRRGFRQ
Sequence of Voltage-gated potassium channel subunit beta-2 (Rattus norvegicus) (P62483 whole entry, looked up): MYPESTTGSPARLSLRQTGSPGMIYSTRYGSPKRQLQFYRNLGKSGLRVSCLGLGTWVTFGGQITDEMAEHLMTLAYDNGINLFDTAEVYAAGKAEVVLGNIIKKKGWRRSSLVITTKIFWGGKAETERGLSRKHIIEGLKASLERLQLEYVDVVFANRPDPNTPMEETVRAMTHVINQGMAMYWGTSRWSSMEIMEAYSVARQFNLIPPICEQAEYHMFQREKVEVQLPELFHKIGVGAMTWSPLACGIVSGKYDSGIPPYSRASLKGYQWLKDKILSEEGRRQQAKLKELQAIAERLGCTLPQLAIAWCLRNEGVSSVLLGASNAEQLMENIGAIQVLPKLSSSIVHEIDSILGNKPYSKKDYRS

SMILES | cell count [1] | inhibition [1] | inhibition of aggregation [2] | nuclei count [2] | inhibition [3] | nuclei count [3] | fluorescence slope [4] | NADPH fluorescence slope [5] | slope [6] | inhibition [7] | inhibition [8]
Cc1cc(C(=O)Cn2cncn2)c(C)n1CCc1ccc(F)cc1 | 453 | -2.5% (inactive) | 0.8% (inactive) | 91.7% | -92.9% (inactive) | 98.5% | -0.48 (inactive) | -4e-05 (inactive) | 0.00641 (inactive) | 0.317% (inactive) | 16.3% (inactive)
CCCOC(=O)/C(C(N)=NCc1ccccc1)=C(\O)OCCC | 488 | 4.4% (inactive) | -27.7% (inactive) | 110% | -8.5% (inactive) | 127% | -0.406 (inactive) | 0.00015 (inactive) | 0.00562 (inactive) | -11.7% (inactive) | -11.9% (inactive)
CC(=O)Nc1ccc(NS(=O)(=O)c2ccc(Cl)c(C(=O)O)c2)cc1 | 688 | -3.9% (inactive) | 11.4% (inactive) | 124% | -37.3% (inactive) | 128% | -0.42 (inactive) | -3.1e-05 (inactive) | 0.00403 (inactive) | -2.13% (inactive) | 20.4% (inactive)
CN(C)c1ccc(C(=O)OCC(=O)NC2CCCCC2)cc1 | 548 | -0.3% (inactive) | 4.3% (inactive) | 90.3% | -46.5% (inactive) | 110% | -0.475 (inactive) | -3.6e-05 (inactive) | 0.00547 (inactive) | 16.6% (inactive) | 10.9% (inactive)
O=C1C/C(=C/NCc2ccccc2)C(=O)N1 | 464 | -7.4% (inactive) | 22.7% (inactive) | 67.6% | -106% (inactive) | 95.9% | -0.423 (inactive) | -2.2e-05 (inactive) | 0.0024 (inactive) | 4.55% (inactive) | 30.7% (inactive)
Cc1ccc(C)n1-n1c(C)nc2sc(-c3ccccc3)cc2c1=O | 419 | -0.6% (inactive) | -8.2% (inactive) | 85.3% | -143% (inactive) | 109% | -0.363 (inactive) | 3.8e-06 (inactive) | 0.00611 (inactive) | -68% (inactive) | -272% (inactive)
COc1cccc(OCCn2ccnc2)c1 | 305 | -6.6% (inactive) | 9.6% (inactive) | 82.1% | -24.7% (inactive) | 120% | -0.422 (inactive) | 2e-05 (inactive) | 0.00692 (inactive) | -8.26% (inactive) | -3.22% (inactive)
CC(C)(CO)NC(=O)CCCOc1ccc(Cl)cc1Cl | 397 | -4.9% (inactive) | 6.2% (inactive) | 97.4% | 35.5% (inactive) | 98.8% | -0.431 (inactive) | -2.6e-05 (inactive) | 0.00385 (inactive) | -27.2% (inactive) | -47.8% (inactive)
Cc1ccc(S(=O)(=O)N2CCCC(c3nnc4n3-c3ccccc3SC4)C2)cc1 (stereo not drawn) | 431 | 3.4% (inactive) | 4.2% (inactive) | 95.7% | -34% (inactive) | 103% | -0.67 (inactive) | -3.6e-05 (inactive) | 0.00342 (inactive) | 16.2% (inactive) | 19.1% (inactive)
O=C1CC(Sc2nnc(-c3ccccc3)o2)C(=O)N1c1ccccc1 (stereo not drawn) | 677 | -1.1% (inactive) | 3.6% (inactive) | 105% | -12.2% (inactive) | 91.1% | -0.404 (inactive) | -6.5e-05 (inactive) | 0.00487 (inactive) | 4.52% (inactive) | 3.11% (inactive)
CCOC(=O)Cn1ncc(-c2ccccc2)c1N | 582 | -0.5% (inactive) | -6.8% (inactive) | 67.2% | -51.5% (inactive) | 96.2% | -0.48 (inactive) | 2.4e-05 (inactive) | 0.0046 (inactive) | -14.7% (inactive) | -27.5% (inactive)
O=C(OCCN=C1NS(=O)(=O)c2ccccc21)C1CC(=O)N(c2ccc(Cl)cc2)C1 (stereo not drawn) | 354 | 2.7% (inactive) | -0.2% (inactive) | 118% | -44.7% (inactive) | 107% | -0.448 (inactive) | 2.4e-05 (inactive) | 0.00337 (inactive) | 6.2% (inactive) | 23.6% (inactive)
COc1ccc(NC(=O)c2oc3ccc(S(=O)(=O)N4CCC5(CC4)OCCO5)cc3c2C)cc1 | 209 | -4.4% (inactive) | 10% (inactive) | 83.1% | -77.8% (inactive) | 121% | -0.447 (inactive) | 4.2e-05 (inactive) | 0.00642 (inactive) | 3.21% (inactive) | 10.5% (inactive)
COc1ccc(CCNC(=O)CC2COc3ccccc3O2)cc1OC (stereo not drawn) | 611 | -7.2% (inactive) | 25% (inactive) | 115% | -28.9% (inactive) | 115% | -0.619 (inactive) | 2.1e-05 (inactive) | 0.00334 (inactive) | 19.4% (inactive) | 20.3% (inactive)
O=C(c1csc2ccccc12)N1CCCCCC1 | 359 | 5.6% (inactive) | 13.8% (inactive) | 100% | -16.8% (inactive) | 106% | -0.512 (inactive) | 8.9e-06 (inactive) | 0.0038 (inactive) | 7.71% (inactive) | 5.9% (inactive)
COc1ccccc1N1CCN(C(CNS(=O)(=O)c2cc(F)ccc2F)c2cccnc2)CC1 (stereo not drawn) | 557 | 7.2% (inactive) | -5.9% (inactive) | 96.7% | -5% (inactive) | 108% | -0.359 (inactive) | -5.8e-05 (inactive) | 0.00529 (inactive) | 9.38% (inactive) | 22.5% (inactive)
COc1ccc(CNC(=O)c2ccc(CN3CCOCC3)cc2)cc1 | 645 | -7.8% (inactive) | -5.7% (inactive) | 103% | 7.3% (inactive) | 147% | -0.472 (inactive) | -2.6e-05 (inactive) | 0.00567 (inactive) | 7.5% (inactive) | -5.55% (inactive)
CC(=O)NC(C)C(=O)OCC(=O)Nc1ccc(Br)cc1 (stereo not drawn) | 436 | 6.9% (inactive) | 5.5% (inactive) | 112% | -23.8% (inactive) | 116% | -0.246 (inactive) | -5.1e-06 (inactive) | 0.00449 (inactive) | 20% (inactive) | 13.9% (inactive)
Cc1cc(C)c(C#N)c(SCC(=O)Nc2ccc(S(=O)(=O)Nc3onc(C)c3C)cc2)n1 | 607 | 2.9% (inactive) | 3.9% (inactive) | 103% | -59.1% (inactive) | 122% | -0.448 (inactive) | 1.9e-05 (inactive) | 0.00553 (inactive) | 9.61% (inactive) | 24.3% (inactive)
Cn1nnnc1SCC(=O)N1CCN(c2ccccc2)CC1 | 400 | -0.2% (inactive) | 7% (inactive) | 97.4% | -49.9% (inactive) | 97.6% | -0.362 (inactive) | -4.2e-05 (inactive) | 0.00625 (inactive) | 11.7% (inactive) | 27.5% (inactive)
O=C1CC(c2cccnc2)c2cc3c(cc2N1)OCO3 (stereo not drawn) | 451 | -1.2% (inactive) | -3.3% (inactive) | 104% | -79.3% (inactive) | 102% | -0.527 (inactive) | -6.9e-06 (inactive) | 0.00697 (inactive) | 0.756% (inactive) | 25% (inactive)
O=C(Nc1ccc(SC(F)F)cc1)c1ccc2nccnc2c1 | 823 | -1.3% (inactive) | 14.5% (inactive) | 101% | 55.1% (active) | 95% | -0.39 (inactive) | 2e-05 (inactive) | 0.00714 (inactive) | -15% (inactive) | -139% (inactive)
O=C(Nc1ccc2c(c1)C(=O)N(C1CCCCC1)C2=O)C1CCCO1 (stereo not drawn) | 269 | -11.7% (inactive) | 9% (inactive) | 71.5% | 47.7% (inactive) | 43.2% | -0.0454 (active) | 6.1e-06 (inactive) | 0.00452 (inactive) | -7.34% (inactive) | -20.5% (inactive)
Cc1cc(C)c(OCC(=O)Nc2cccc(O)c2)cc1C | 252 | -14.9% (inactive) | 46.4% (active) | 40.4% | -20.3% (inactive) | 102% | -0.44 (inactive) | -8.2e-06 (inactive) | 0.0065 (inactive) | 16.6% (inactive) | 11.6% (inactive)
CCCc1[nH]nc2c1C(c1cn[nH]c1-c1ccc(F)cc1)C(C#N)=C(N)O2 (stereo not drawn) | 438 | -8.3% (inactive) | 11.7% (inactive) | 89.8% | -43.7% (inactive) | 137% | -0.38 (inactive) | -0.000105 (inactive) | 0.00672 (inactive) | 18.7% (inactive) | 23.5% (inactive)
COC1CCCCC1NS(=O)(=O)c1ccccc1 (stereo not drawn) | 317 | 1.4% (inactive) | 12.2% (inactive) | 113% | 19.4% (inactive) | 114% | -0.312 (inactive) | -3.1e-06 (inactive) | 0.00597 (inactive) | 11.1% (inactive) | 27.4% (inactive)
COc1ccc(OC)c(C2CC(=O)NC(SC)=C2C#N)c1 (stereo not drawn) | 662 | -9.6% (inactive) | -13.5% (inactive) | 114% | -23.1% (inactive) | 117% | -0.529 (inactive) | -3.6e-05 (inactive) | 0.00545 (inactive) | 8.75% (inactive) | 29% (inactive)
O=C(CSc1nc2ccccc2o1)NC(=O)NCc1ccco1 | 342 | -1.8% (inactive) | -12.3% (inactive) | 94.8% | -31.1% (inactive) | 112% | -0.333 (inactive) | -3.3e-05 (inactive) | 0.00371 (inactive) | -2.31% (inactive) | 12.3% (inactive)
